# Records with an inconclusive call do not appear. Where a call stands in place of a potency, no number is given. Unmarked numbers belong to inactive results. Activity calls are given as the source filed them. The call rests on the fitted dose curve; in most records, active means well fitted curve in the direction sought with a large enough effect; inconclusive means small, poorly fitted or top-dose-only effect, or another doubt; inactive means no such curve, though single readings can be large; an effect the other way counts as inactive or inconclusive.
# Legend:
# [1] = P-glycoprotein substrates identified in KB-3-1 adenocarcinoma cell line, qHTS therapeutic library screen (AID 1346986); further: nearly all actives have a fitted effect of over 60% in size;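 further: potency is for cytotoxicity meaning loss of cell viability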
# In short: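 Counter-screen: cherry-picked hits retested in the KB pair and in HEK-293 pcDNA/MDR-19 cells ± tariquidar. Primary screen used 72 h CellTiter-Glo viability in KB-3-1 and KB-8-5-11.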
# [2] = P-glycoprotein substrates identified in KB-8-5-11 adenocarcinoma cell line, qHTS therapeutic library screen (AID 1346987); further: nearly all actives have a fitted effect of over 65% in size; on activity change, negative = cytotoxicity: series mostly up to about 44 µM
# In short: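 P-gp-mediated resistance screen: KB-8-5-11 cells treated 72 h with compounds in dose-response. CellTiter-Glo viability.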
# [3] = target: Furin (Homo sapiens) (UniProt P09958); assay: Furin counterscreen qHTS for Zika virus inhibitors (AID 1347149); further: nearly all actives have a fitted effect of over 70% in size
# Sequence of Furin (Homo sapiens) (P09958 whole entry, looked up): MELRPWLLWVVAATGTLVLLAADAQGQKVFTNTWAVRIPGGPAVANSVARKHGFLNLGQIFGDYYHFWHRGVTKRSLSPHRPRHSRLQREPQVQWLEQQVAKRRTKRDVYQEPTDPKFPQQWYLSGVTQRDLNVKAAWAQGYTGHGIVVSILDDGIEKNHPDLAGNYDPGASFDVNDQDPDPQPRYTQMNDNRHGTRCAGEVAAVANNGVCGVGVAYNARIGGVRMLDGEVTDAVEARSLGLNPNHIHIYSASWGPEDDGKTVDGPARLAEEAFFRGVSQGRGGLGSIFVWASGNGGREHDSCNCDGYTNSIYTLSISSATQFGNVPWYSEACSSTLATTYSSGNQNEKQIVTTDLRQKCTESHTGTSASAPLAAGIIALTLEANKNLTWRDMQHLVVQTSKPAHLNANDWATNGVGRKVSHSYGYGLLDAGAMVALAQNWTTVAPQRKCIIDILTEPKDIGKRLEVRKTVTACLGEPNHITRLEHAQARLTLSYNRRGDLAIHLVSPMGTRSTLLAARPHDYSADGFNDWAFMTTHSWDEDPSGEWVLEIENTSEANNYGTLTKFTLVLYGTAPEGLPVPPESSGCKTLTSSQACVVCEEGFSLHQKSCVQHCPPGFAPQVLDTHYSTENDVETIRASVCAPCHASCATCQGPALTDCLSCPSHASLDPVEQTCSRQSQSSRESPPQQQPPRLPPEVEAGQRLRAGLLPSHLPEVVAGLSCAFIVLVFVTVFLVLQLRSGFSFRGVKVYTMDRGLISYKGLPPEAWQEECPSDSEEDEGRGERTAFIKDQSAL
# In short: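 Fluorogenic cleavage of BOC-RVRR-AMC (2 microM final, Km ~15 µM) was monitored (ex 340, em 450 nm) at 37C after 15 min RT preincubation of 5 nM furin with compounds in HEPES pH 7.0 buffer with CaCl2 and Triton X-100. Percent inhibition was fitted to a 4-parameter Hill curve.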
# [4] = system: Zika virus NS2B-NS3 protease (linked construct); assay: Confirmatory screen NINDS AMC qHTS for Zika virus inhibitors (AID 1347152); further: nearly all actives have a fitted effect of over 70% in size
# In short: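 Linked NS2B-NS3 1 nM, Tris pH 8.0/0.01% Tween 20; cpd 15 min RT dark; + Nle-KRR-AMC 10 µM (Km 18.3 µM); read 0 and 15 min, 340/450 nm; %inh vs controls, 4-param Hill.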
# [5] = system: Zika virus NS2B-NS3 protease (unlinked complex); assay: Confirmatory screen GU AMC qHTS for Zika virus inhibitors (AID 1347153); details: Recombinant NS2B-NS3 protease, AMC substrate fluorescence;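 further: enzyme at 25 nM with substrate at 10 µM below its Km of 18.3 µM; nearly all actives have a fitted effect of over 70% in size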
# In short: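 Compounds were preincubated 15 min at room temperature with 25 nM noncovalent NS2B-NS3 protease at pH 8.0; AMC substrate added at 10 microM and 15-min fluorescence gain (340/450 nm) converted to percent inhibition, fitted 4-parameter.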
# Potency means the concentration at half of the fitted maximal effect.
structure (smiles),measurement,setting,value
CCN(Cc1cc(Nc2nc(C)cn3c(-c4cn[nH]c4)cnc23)sn1)C(C)(C)CO,Potency,[1],0.0103 µM (active)
same,Potency,[2],0.411 µM (active)
COc1cc(F)c(C(C)C)cc1-c1ccc(C(F)(F)F)cc1CN1C(=O)OC(c2cc(C(F)(F)F)cc(C(F)(F)F)c2)C1C (centres undefined),Potency,[1],inactive
same,Potency,[2],inactive
C[C@@H]1O[C@@H](O[C@H]2[C@@H]3C=CO[C@@H](O[C@@H]4O[C@H](CO)[C@@H](O)[C@H](O)[C@H]4O)[C@@H]3[C@@]3(CO)O[C@@H]23)[C@H](O)[C@H](OC(=O)/C=C/c2ccccc2)[C@H]1O,Potency,[1],inactive
same,Potency,[2],inactive
CC1OC(=O)C[C@@H]2C(C(=O)O)=CO[C@@H](O[C@H]3O[C@H](CO)[C@@H](O)[C@H](O)[C@H]3O)[C@H]12 (some centres undefined),Potency,[1],inactive
same,Potency,[2],inactive
CCC(C)/C=C(C)/C=C/C1=CC2=C(Cl)C(=O)C(C)(OC(C)=O)C(=O)C2(O)C(OC)O1 (centres undefined),Potency,[1],inactive
same,Potency,[2],inactive
C[C@H](Nc1cc2c(-c3ccc4c(c3)OCO4)noc2cn1)c1ccccc1,Potency,[1],inactive
same,Potency,[2],inactive
O=C(O)c1cc(N(Cc2ccc(C3CCCCC3)cc2)C(=O)c2ccc(Oc3ccccc3)cc2)ccc1O,Potency,[1],inactive
same,Potency,[2],inactive
same,Potency,[3],15.6 µM (active)
same,Potency,[4],12.4 µM (active)
same,Potency,[5],9.87 µM (active)
CS(=O)(=O)OCCCNCCCOS(C)(=O)=O,Potency,[2],inactive
CC(=O)O[C@@H]1CC2C(C)(C)C(=O)C=C[C@]2(C)C2CC[C@@]3(C)[C@H](c4ccoc4)OC(=O)[C@H]4O[C@]43[C@@]21C (some centres undefined),Potency,[1],inactive
same,Potency,[2],inactive
CC(=O)O[C@H]1CC[C@]2(C)[C@H]3CC[C@]4(C)Oc5oc(C)cc(=O)c5C[C@H]4[C@]3(C)CC[C@H]2C1(C)C,Potency,[1],inactive
same,Potency,[2],inactive
NC(=O)c1cccc2[nH]c(-c3ccc(C4CCCN4)cc3F)nc12 (centres undefined),Potency,[1],inactive
same,Potency,[2],inactive
CCOC(=O)CCNc1cc(N2CCc3ccccc3CC2)nc(-c2cccnc2)n1,Potency,[1],inactive
same,Potency,[2],inactive
C=C1C(=O)OC2CC3(C)C(O)C(=O)C=C(C)C3CC12 (centres undefined),Potency,[1],inactive
same,Potency,[2],inactive
COc1ccc(C(=O)O[C@H]2C=COC=C3C=C4C(=O)N(C)C(=S)C(=O)N4[C@@H]32)cc1Oc1cc(C=O)ccc1O,Potency,[1],inactive
same,Potency,[2],inactive
CC(C)C(C)C(O)C1CC23CC(=O)C4(O)C(=C2CCC3C1C)C=CC1(O)CC(O)CCC14C (centres undefined),Potency,[2],inactive
C=C1C(=O)O[C@@H]2/C=C(\C)CC/C=C(/C=O)[C@H](OC)[C@@H](OC(=O)C(C)C)[C@@H]12,Potency,[1],inactive
same,Potency,[2],inactive
O=C(O)CCc1nccc2c1[nH]c1ccccc12,Potency,[1],inactive
same,Potency,[2],inactive
COc1ccc(NC(=O)C2C[C@H](C)CC[C@H]2C(C)C)cc1 (some centres undefined),Potency,[1],inactive
same,Potency,[2],inactive
C=C1CC[C@@H]2[C@](C)(CO)[C@H](O)CC[C@@]2(C)[C@@H]1CC(O)C1=CCOC1=O (some centres undefined),Potency,[1],inactive
same,Potency,[2],inactive
Cc1nc(C(=O)N2CCC[C@H]2Cc2nnc(-c3ccccc3)o2)c(-c2ccccc2F)s1,Potency,[1],inactive
same,Potency,[2],inactive
O=C(/C=C/c1ccccc1O)O[C@@H]1O[C@H](CO)[C@@H](O)[C@H](O)[C@H]1O,Potency,[1],inactive
same,Potency,[2],inactive
C[C@@H](N[C@H]1CCCC[C@@H]1NC(=O)c1ccc(Cl)cc1)c1cccc2ccccc12,Potency,[2],23.1 µM (active)
CN1c2c(nc(N)[nH]c2=O)NC[C@@H]1CNc1ccc(C(=O)N[C@@H](CCC(=O)O)C(=O)O)cc1,Potency,[1],inactive
same,Potency,[2],inactive
COCCCNC(=O)c1ccc(Cn2c(=O)c3ccccc3n(Cc3ccc(C(C)C)cc3)c2=O)cc1,Potency,[1],inactive
same,Potency,[2],inactive
Nc1nc2c(nc(Br)n2[C@@H]2O[C@@H]3COP(=O)(O)O[C@H]3[C@H]2O)c(=O)[nH]1,Potency,[1],inactive
same,Potency,[2],inactive
CC/C(C)=C/C(=O)OC1C(OC2(C)CCC3C(C4C(C)CCC42)C3(C)C)OC(C)C(O)C1O (centres undefined),Potency,[1],inactive
same,Potency,[2],inactive
CC(C)n1nc(C#Cc2ccccc2)c2c(N)ncnc21,Potency,[1],14.6 µM (active)
same,Potency,[2],16.4 µM (active)
CC1=CC2/C=C(\C)CCC(O)C/C=C/C(=O)OC23C(=O)NC(CC(C)C)C3C1C (centres undefined),Potency,[1],inactive
same,Potency,[2],inactive
CC(CCC1(O)OC2CC3C4CC=C5C[C@@H](O[C@@H]6O[C@H](CO)[C@@H](O[C@@H]7O[C@@H](C)[C@H](O)[C@@H](O)[C@H]7O)[C@H](O)[C@H]6O[C@@H]6O[C@@H](C)[C@H](O)[C@@H](O)[C@H]6O)CC[C@]5(C)C4CC[C@]3(C)[C@@]2(O)[C@@H]1C)CO[C@@H]1O[C@H](CO)[C@@H](O)[C@H](O)[C@H]1O (some centres undefined),outcome,[1],inactive [at 9.29 µM]
same,"activity change, negative = cytotoxicity",[2],-2.5% [at 9.29 µM]
NCCC(=O)[N-][C@@H](Cc1cnc[nH]1)C(=O)O.[Zn],Potency,[2],inactive
